{"source": "PubChem BioAssay (NCI)", "note": "The panel holds about 83,000 compounds, 20% with a hit somewhere; the sample as a whole holds those more often.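 96-well plates, one dose, 48 hours. Percent growth reported; active if below 10.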 Calls of active or inactive are those of the source."}
{"test_system": "RPMI-8226 leukemia", "test": "NCI-60 one-dose screen, 48 h (100 = growth as untreated, 0 = no growth, -100 = all killed)", "settings": "10 µM unless noted"}
{"smiles": "O=C(Nc1cccc(F)c1)c1cc(=O)[nH]c2cc(Br)ccc12", "growth": "76.1% (inactive)"}
{"smiles": "COC(=O)[C@]12CCC(C)(C)C[C@H]1C1=CC[C@@H]3[C@@]4(C)C/C(=C/c5cccnc5)C(=O)C(C)(C)[C@@H]4CC[C@@]3(C)[C@]1(C)CC2", "growth": "-38.4% [100 µM] (active)"}
{"smiles": "N#C/C(C(=O)c1ccccc1)=C1/C(=O)Nc2ccc(Br)cc21", "growth": "102% (inactive)"}
{"smiles": "COc1ccc(-c2cc(-c3ccc(Cl)cc3)nc(NCCCCNc3ccnc4cc(Cl)ccc34)n2)cc1", "growth": "23.8% (inactive)"}
{"smiles": "CCCSc1nc(N)nc2nc[nH]c12", "growth": "101% (inactive)"}
{"smiles": "CCN(CC)c1ccc2cc(NC(=O)OCCNC(=O)CCNC(=O)[C@H](CC(C)C)NC(=O)C(C)(C)NC(=O)C(C)(C)NC(=O)[C@H](CC(C)C)NC(=O)CCNC(=O)C(C)(C)NC(=O)[C@H](CC(C)C)NC(=O)CCNC(=O)[C@@](C)(CC)NC(=O)[C@H](C)NC(=O)CCNC(=O)C(C)(C)NC(=O)[C@H](C)NC(=O)[C@@H]3CCCN3C(=O)[C@@](C)(CC)NC(=O)[C@H](Cc3ccccc3)NC(=O)C3CCCN3C(=O)C(C)(C)NC(=O)C3CCCN3C(=O)C(C)(C)NC(C)=O)c(=O)oc2c1", "note": "(stereo partly drawn)", "growth": "-60.4% (active)"}
{"smiles": "C=C(C)[C@@H]1CC[C@]2(C(=O)N3CCN(C)CC3)CC[C@]3(C)[C@H](CC[C@@H]4[C@@]5(C)C/C(=C/c6ccncc6)[C@H](O)C(C)(C)[C@@H]5CC[C@]43C)[C@@H]12", "growth": "-26.6% [100 µM] (active)"}
{"smiles": "CC[C@@](C)(NC(=O)[C@H](C)NC(=O)CCNC(=O)C(C)(C)NC(=O)[C@H](C)NC(=O)[C@@H]1CCCN1C(=O)[C@@](C)(CC)NC(=O)[C@H](Cc1ccccc1)NC(=O)C1CCCN1C(=O)C(C)(C)NC(=O)C1CCCN1C(=O)C(C)(C)NC(C)=O)C(=O)NCCC(=O)N[C@@H](CC(C)C)C(=O)NC(C)(C)C(=O)NCCC(=O)N[C@@H](CC(C)C)C(=O)NC(C)(C)C(=O)NC(C)(C)C(=O)N[C@@H](CC(C)C)C(=O)NCCC(=O)NCO", "note": "(stereo partly drawn)", "growth": "-55.5% (active)"}
